# From the supplement of paper PMC7530171
# Counter-ions that a name gives are not always drawn. ± gives the standard deviation.
# System: THP-1
# Experiment: THP-1 cell loss relative to DMSO control; higher = more host cell loss (toxicity); extreme values may be limits of the assay
# Conditions: 10 µM; 4 days; infection: M. tuberculosis H37Rv
# Description: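 OICR kinase inhibitor library screened in duplicate at 10 uM against M. tuberculosis-infected THP-1 macrophages, 4 days at 37 C. THP-1 cell loss (cytotoxicity or loss of adherence) was quantified from Hoechst-stained nuclei counts by high-content imaging and normalised to the 1% DMSO control; 100 = complete loss of host cells.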
row,SMILES,THP-1 cell loss
1,Cc1nc(N)sc1-c1ccnc(Nc2ccc(N3CCOCC3)cc2)n1,74.97 ± 0.66%
2,Cn1cc(C2=C(c3ccc(Cl)cc3Cl)C(=O)NC2=O)c2ccccc21,15.5 ± 22%
3,CC1=C(C(=O)Nc2cc3cn[nH]c3cc2F)C(c2ccc(C(F)(F)F)cc2)CC(=O)N1 (stereo not drawn),0%
4,c1ccc(-c2[nH]ncc2-c2ccnc3ccccc23)nc1,0%
5,Cc1[nH]c(/C=C2\C(=O)Nc3ccc(S(=O)(=O)N(C)c4cccc(Cl)c4)cc32)c(C)c1C(=O)N1CCN(C)CC1,65.8 ± 13%
6,O=C(O)c1ccc2c(c1)nc(Nc1cccc(Cl)c1)c1ccncc12,66.8 ± 1.6%
7,O=C(O)c1ccc2c3c1cccc3c(=O)n1c3ccccc3nc21 [STO-609 acetic acid],35.7 ± 5.5%
8,COc1cc(Nc2c(C#N)cnc3cc(OCCCN4CCN(C)CC4)c(OC)cc23)c(Cl)cc1Cl [Bosutinib],59.6 ± 15%
9,CN1CCC(COc2cnc(-c3cccc(Cn4nc(-c5cccc(C#N)c5)ccc4=O)c3)nc2)CC1,90.4 ± 14%
10,CN(C)c1ccc(/C=C2/C(=O)Nc3ccccc32)cc1,20.5 ± 18%
11,COc1cc2ncnc(Nc3ccc(O)cc3)c2cc1OC [Janex-1],10.7 ± 0.54%
12,Nc1nccc(-c2ccc3noc(-c4ccc(Cl)cc4)c3c2)n1 [PIM 1 Inhibitor 2],9.99 ± 7.3%

# System: THP-1 macrophages infected with Mycobacterium tuberculosis H37Rv
# Experiment: intracellular M.tb growth inhibition relative to DMSO (0) and 4 uM bedaquiline (100); higher = stronger inhibition of intracellular bacterial growth
# Conditions: 10 µM; 4 days
# Description: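 OICR kinase inhibitor library screened in duplicate at 10 uM against THP-1 macrophages (PMA-differentiated) infected with M. tuberculosis H37Rv-pTEC27 (tdTomato RFP), 4 days at 37 C. Rows with complete host cell loss (placeholder inhibition 0, cell loss 100) were removed.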
row,SMILES,intracellular M.tb growth inhibition
1,C[C@@H](Oc1cc(-c2cnn(C3CCNCC3)c2)cnc1N)c1c(Cl)ccc(F)c1Cl,-114 ± 120%
2,CC(C)[C@H](CO)Nc1nc(Nc2ccc(C(=O)O)c(Cl)c2)c2ncn(C(C)C)c2n1 [Purvalanol B],2.54 ± 10%
3,CCn1c(-c2nonc2N)nc2cnc(Oc3cccc(NC(=O)c4ccc(OCCN5CCOCC5)cc4)c3)cc21,54.4 ± 77%
4,C[C@@H](N)[C@H]1CC[C@H](C(=O)Nc2ccncc2)CC1,-59.3 ± 110%
5,CCOc1cc(/C=C(\C#N)C(N)=O)cc(CSc2ccccc2)c1O,-116 ± 140%
6,Nc1cc(C(F)(F)F)c(-c2cc(N3CCOCC3)nc(N3CCOCC3)n2)cn1,-76.8 ± 110%
7,Cc1c(NC(=O)OC[C@@H]2COCCN2)cn2ncnc(Nc3ccc4c(cnn4Cc4cccc(F)c4)c3)c12,48.3 ± 10%
8,Cc1ccccc1C(=O)c1ccc(Nc2ccc(Br)cc2N)cc1Cl,20.1 ± 14%
9,Cc1ccc(S(=O)(=O)Nc2nc3ccccc3nc2Nc2ccc3nsnc3c2)cc1,-56.4 ± 99%
10,CO[C@H]1C[C@@H]2CC[C@@H](C)[C@@](O)(O2)C(=O)C(=O)N2CCCC[C@H]2C(=O)O[C@H]([C@H](C)C[C@@H]2CC[C@@H](OC(=O)C(C)(CO)CO)[C@H](OC)C2)CC(=O)[C@H](C)/C=C(\C)[C@@H](O)[C@@H](OC)C(=O)[C@H](C)C[C@H](C)/C=C/C=C/C=C/1C [Temsirolimus],-22.8 ± 24%
11,CC(=O)c1c(C)c2cnc(Nc3ccc(N4CCNCC4)cn3)nc2n(C2CCCC2)c1=O,-126 ± 210%
12,COc1cc(Nc2ncc3c(n2)-c2ccc(Cl)cc2C(c2c(F)cccc2OC)=NC3)ccc1C(=O)O,-73.6 ± 120%
13,NS(=O)(=O)c1nn2cc(-c3ccccc3)nc2s1,42.3 ± 16%
14,COc1cc2/c(=N/c3ccc(Br)cc3F)nc[nH]c2cc1OCC1CCN(C)CC1 [Vandetanib],64.1 ± 6.5%
15,COc1cc2nccc(Oc3ccc(NC(=O)Nc4cc(C)on4)c(Cl)c3)c2cc1OC,-5.89 ± 83%
16,COc1cc(Nc2ncc(F)c(Nc3ccc4c(n3)N(COP(=O)(O)O)C(=O)C(C)(C)O4)n2)cc(OC)c1OC,11 ± 16%
17,N#CC(=C(/N)Sc1ccccc1N)/C(C#N)=C(/N)Sc1ccccc1N,13.3 ± 58%
18,CCN(CC)CCCCN1c2ccccc2Oc2ccc(Cl)cc21 [10-DEBC hydrochloride],123 ± 1.9%
19,CCOc1cc2ncc(C#N)c(Nc3ccc(OCc4ccccn4)c(Cl)c3)c2cc1NC(=O)/C=C/CN(C)C [Neratinib],-146 ± 210%
20,Cc1nc(N)sc1-c1ccnc(Nc2ccc(N3CCOCC3)cc2)n1,13.1 ± 18%
21,Cn1cc(C2=C(c3ccc(Cl)cc3Cl)C(=O)NC2=O)c2ccccc21,-108 ± 200%
22,CC1=C(C(=O)Nc2cc3cn[nH]c3cc2F)C(c2ccc(C(F)(F)F)cc2)CC(=O)N1 (stereo not drawn),-101 ± 100%
23,c1ccc(-c2[nH]ncc2-c2ccnc3ccccc23)nc1,2.68 ± 17%
24,O=C(Nc1cccc(Cl)c1)Nc1ncc(CCNc2ncnc3ccsc23)s1,-53.6 ± 76%
25,O=C1C(Cl)=C(NCCN2CCOCC2)C(=O)c2ncccc21,-3.64 ± 5.1%
26,Cc1[nH]c(/C=C2\C(=O)Nc3ccc(S(=O)(=O)N(C)c4cccc(Cl)c4)cc32)c(C)c1C(=O)N1CCN(C)CC1,41.9 ± 66%
